A short description of test [1]: qHTS of pediatric cancer cell lines to identify multiple opportunities for drug repurposing: Primary screen for MG 63 (6-TG R) cells (AID 1347105). Note: nearly all actives have a fitted effect of over 50% in size. Note: potency is the fitted concentration of half-maximal effect. A digest of the protocol: (§1)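 Cells plated at 500-1,000/well in growth medium, compounds added after 5 h. MIPE tested at 11 points (from 0.78 nM), NPC at 8 points (from 0.59 nM). CellTiter-Glo luminescence after 48 h; concentration-response curves from primary screen.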
(qHTS replaces the single test concentration by a dilution series.)

The nature of test [2]: qHTS of pediatric cancer cell lines to identify multiple opportunities for drug repurposing: Primary screen for control Hh wild type fibroblast cells (AID 1347106).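 Note: series mostly up to about 46 µM; a drop in luminescence marks cytotoxicity and a rise apparent proliferation; nearly all actives have a fitted effect of over 55% in size.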 The method in brief:
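Cells (500-1,000/well) in growth media were settled 5 h at 37 degrees C, then given compounds for 48 h. Viability was read as CellTiter-Glo luminescence. Primary runs used MIPE at 11 points (0.78 nM-46 µM) and NPC at 8 points (0.59 nM-46 µM); follow-ups used 11 points.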

Test [3] is described as follows: qHTS of pediatric cancer cell lines to identify multiple opportunities for drug repurposing: Primary screen for Rh30 cells (AID 1347107). Note: series mostly up to about 46 µM; nearly all actives have a fitted effect of over 75% in size. The method in brief:
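Viability after 48 h compound treatment at 37C, 500-1,000 cells/well, read as ATP luminescence with CellTiter-Glo. Primary screens used 11-point (MIPE, 0.78 nM-46 µM) or 8-point (NPC, 0.59 nM-46 µM) final concentrations; follow-up screens used 11-point dilutions.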

Test [4] in a line: qHTS of pediatric cancer cell lines to identify multiple opportunities for drug repurposing: Primary screen for Rh41 cells (AID 1347108).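 Note: series mostly up to about 46 µM; luminescence drop marks cytotoxic hits; nearly all actives have a fitted effect of over 70% in size.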 A digest of the protocol:
as §1

Results filed as inconclusive are left out. Active and inactive are the calls of the source. Calls come from the whole dose curve; as a rule, active = well fitted curve in the direction sought with a large enough effect; inconclusive = small, poorly fitted or top-dose-only effect, or another doubt; inactive = no such curve, though single readings can be large; an effect the other way counts as inactive or inconclusive.

With `CC(C)n1c(/C=C/[C@@H](O)C[C@@H](O)CC(=O)O)c(-c2ccc(F)cc2)c2ccccc21`, the Potency in test [1] is 0.841 µM (active). Further, the Potency entry in test [2] is “inactive”.

For the compound `C#C[C@]1(OC(C)=O)CC[C@H]2[C@@H]3CCC4=C/C(=N/O)CC[C@@H]4[C@H]3CC[C@@]21CC`, the Potency entry in test [1], in test [2] and in test [3] was “inactive” each time.

Turning to `Oc1ccc(Cl)cc1Cc1cc(Cl)ccc1O`, in test [1], the Potency is 16.8 µM (active). Further, in test [2], the Potency entry is “inactive”.

With `CCOc1ccc(NC(C)=O)cc1`, the Potency entry in test [1], in test [2], in test [3] and in test [4] was “inactive” in each case.

`OCCOCCN1CCN(C2=Nc3ccccc3Sc3ccccc32)CC1`: the Potency entry in test [1], in test [2], in test [3] and in test [4] was “inactive” throughout.

With `OC[C@H]1O[C@@H]2O[C@H]3[C@H](O)[C@@H](O)[C@@H](O[C@H]4[C@H](O)[C@@H](O)[C@@H](O[C@H]5[C@H](O)[C@@H](O)[C@@H](O[C@H]6[C@H](O)[C@@H](O)[C@@H](O[C@H]7[C@H](O)[C@@H](O)[C@@H](O[C@H]8[C@H](O)[C@@H](O)[C@@H](O[C@H]1[C@H](O)[C@H]2O)O[C@@H]8CO)O[C@@H]7CO)O[C@@H]6CO)O[C@@H]5CO)O[C@@H]4CO)O[C@@H]3CO`, the Potency result in test [1], in test [2], in test [3] and in test [4] was “inactive” each time.

`NC(=S)N/N=C/c1cccnc1`: the Potency result in test [1], in test [2], in test [3] and in test [4] was “inactive” in each case.

With `CC(=O)Nc1ccc(OCC(O)CNC(C)C)cc1` (stereo not given), the Potency result in test [1], in test [2] and in test [3] was “inactive” in each case.

Take `O=c1[nH]c(=O)n([C@H]2C[C@H](O)[C@@H](CO)O2)cc1F`: the Potency result in test [1] and in test [2] was “inactive” each time.

`CN1CCN(c2cc3c(cc2F)c(=O)c(C(=O)O)cn3-c2ccc(F)cc2)CC1`: the Potency entry in test [1], in test [2], in test [3] and in test [4] was “inactive” each time.

Regarding `CCCCC(CC)COC(=O)c1ccc(N(C)C)cc1` (stereo not given), the Potency result in test [1], in test [2], in test [3] and in test [4] was “inactive” each time.

Take `C[N+]1(C)CCC(=C(c2ccccc2)c2ccccc2)CC1`: the Potency entry in test [1], in test [2], in test [3] and in test [4] was “inactive” in each case.

Consider `CCCCNc1ccc(C(=O)OCCOCCOCCOCCOCCOCCOCCOCCOCCOC)cc1`, for which the Potency entry in test [1], in test [2], in test [3] and in test [4] was “inactive” in each case.

Take `Cc1ccc(S(=O)(=O)NC(=O)NC2CCCC2)cc1`: the Potency entry in test [1], in test [2], in test [3] and in test [4] was “inactive” each time.

`CC(=O)N[C@@H](CCC(=O)O)C(=O)O`: the Potency result in test [1], in test [2], in test [3] and in test [4] was “inactive” throughout.

Regarding `CCc1nn(CCCN2CCN(c3cccc(Cl)c3)CC2)c(=O)n1CCOc1ccccc1`, the Potency result in test [1], in test [2] and in test [3] was “inactive” in each case.

For the compound `COc1ccccc1N1CCN(CCCCNC(=O)c2ccc(-c3ccc(C(C)=O)cc3)cc2)CC1`, the Potency entry in test [1], in test [2], in test [3] and in test [4] was “inactive” in each case.

Consider `CC(C)NCC(O)c1ccc2ccccc2c1` (stereo not given), for which the Potency result in test [1], in test [2], in test [3] and in test [4] was “inactive” throughout.

Regarding `O=C1[C@H](CC[C@H](O)c2ccc(F)cc2)[C@@H](c2ccc(O)cc2)N1c1ccc(F)cc1`, the Potency result in test [1], in test [2] and in test [3] was “inactive” each time.

Regarding `COc1cc(C(=O)N2CCCCCCC2)cc(OC)c1OC`, the Potency result in test [1], in test [2], in test [3] and in test [4] was “inactive” in each case.

With `CCN(CC)CCOC(=O)C1(c2ccccc2)CCCC1`, the Potency entry in test [1], in test [2], in test [3] and in test [4] was “inactive” in each case.

Consider `CC(C)(C)NCC(O)COc1cccc2c1C[C@H](O)[C@H](O)C2` (stereo not given in full), for which the Potency result in test [1], in test [2], in test [3] and in test [4] was “inactive” each time.

As to `C#C[C@]1(O)CC[C@H]2[C@@H]3CCc4cc(OC)ccc4[C@H]3CC[C@@]21C`, the Potency entry in test [1], in test [2], in test [3] and in test [4] was “inactive” each time.

Take `CC(C)[N+](C)(C)CC(O)COc1cccc2ccccc12` (stereo not given): the Potency result in test [1], in test [2], in test [3] and in test [4] was “inactive” each time.

Take `N#C/C(=C1\SCC(c2ccccc2Cl)S1)n1ccnc1` (stereo not given): the Potency result in test [1], in test [2], in test [3] and in test [4] was “inactive” throughout.

With `CN(CCCN1c2ccccc2CCc2ccccc21)CC(=O)c1ccc(Cl)cc1`, the Potency entry in test [1], in test [2], in test [3] and in test [4] was “inactive” in each case.

In the case of `O=S(=O)(O)c1ccc(O)cc1`, the Potency result in test [1], in test [2], in test [3] and in test [4] was “inactive” in each case.

Regarding `CCNC(=O)NCc1cccc(Cl)c1`, the Potency entry in test [1], in test [2], in test [3] and in test [4] was “inactive” each time.

Take `CC(C)[C@@H]1CC[C@@H](C)CC1=O`: the Potency result in test [1], in test [2], in test [3] and in test [4] was “inactive” each time.

With `Cc1c[nH]c2ccccc12`, the Potency result in test [1], in test [2], in test [3] and in test [4] was “inactive” in each case.

Take `CCCCNC(=O)NS(=O)(=O)c1ccc(N)cc1`: the Potency result in test [1], in test [2], in test [3] and in test [4] was “inactive” in each case.

Turning to `CC(=O)NC(=O)c1ccccc1O`, the Potency result in test [1], in test [2], in test [3] and in test [4] was “inactive” in each case.

In the case of `CC(=O)O[C@]1(C(C)=O)CC[C@H]2[C@@H]3C=C(C)C4=CC(=O)CC[C@]4(C)[C@H]3CC[C@@]21C`, the Potency entry in test [1], in test [2], in test [3] and in test [4] was “inactive” in each case.

In the case of `NC(=O)c1ccccc1O`, the Potency result in test [1], in test [2], in test [3] and in test [4] was “inactive” in each case.

`CC(=O)Nc1ccc(OC(=O)c2ccccc2OC(C)=O)cc1`: the Potency result in test [1], in test [2], in test [3] and in test [4] was “inactive” each time.

Take `O=S(c1cc(Cl)cc(Cl)c1O)c1cc(Cl)cc(Cl)c1O`: the Potency entry in test [1], in test [2], in test [3] and in test [4] was “inactive” throughout.

On to `CC(=O)Oc1ccc(C)cc1`, for which the Potency entry in test [1], in test [2], in test [3] and in test [4] was “inactive” each time.

`COc1ccc(CN(CCN(C)C)c2ncccn2)cc1`: the Potency result in test [1], in test [2], in test [3] and in test [4] was “inactive” each time.

Take `O=C(NC1CCN(CCc2c[nH]c3ccccc23)CC1)c1ccccc1`: the Potency entry in test [1], in test [2], in test [3] and in test [4] was “inactive” throughout.

For the compound `C=C[C@H]1CN2CC[C@H]1C[C@@H]2[C@@H](O)c1ccnc2ccc(OC)cc12`, the Potency entry in test [1], in test [2], in test [3] and in test [4] was “inactive” in each case.

Source of the values: PubChem BioAssay (NCATS).
